The panel holds about 83,000 compounds, 20% with a hit somewhere; the sample as a whole holds those more often.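 Method: cells in 96-well plates; compound added at one concentration; 48 h incubation; percent growth measured; values under 10 scored active.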 Calls of active or inactive are those of the source.

For the assay, the system named is NCI-H460 lung. Kind of assay: NCI-60 one-dose screen, 48 h (100 = growth as untreated, 0 = no growth, -100 = all killed). The following applies: 10 µM unless noted.
With `O=S(=O)(NCCNc1cc(-c2cn(-c3ccccc3)nc2-c2cccc(O)c2)ccn1)c1ccc(C(F)(F)F)cc1`, the growth is 42.3% (inactive).
For `Cc1cc(C)c(NC(=O)c2sc3nc4c(cc3c2N)CCCC4)c(C)c1`, the growth was 28.8% (inactive).
Regarding `C/C(=N\Nc1cc(C)c2ccccc2n1)c1ccccn1`, the growth is -44.7% (active).
As for `C=C1C(=O)O[C@H]2[C@H]1CC/C(Cn1cc(-c3ccc(OC)cc3)nn1)=C\CC[C@@]1(C)O[C@@H]21`, the figure is 87.6% (inactive); as for `COC(=O)[C@]12CC[C@@H](C)[C@H](C)[C@@H]1C1=CC[C@@H]3[C@@]4(C)C[C@@H](OC(C)=O)[C@H](OC(C)=O)[C@@](C)(COC(C)=O)[C@@H]4[C@H](O)C[C@@]3(C)[C@]1(C)CC2`, 4.06% (active); as for `COc1cccc(-c2nn(-c3ccccc3)cc2-c2ccnc(NCCCNS(=O)(=O)c3ccc(Cl)cc3)c2)c1`, 40.9% (inactive).
`O=c1c(CNc2ccc(S(=O)(=O)Nc3ncccn3)cc2)coc2ccccc12`: the growth was 105% (inactive).
As to `COc1ccc(-c2cc(/C=C/C(=O)c3ccc(OC)c(OC)c3)[nH]n2)cc1`, the growth is -71.1% (active).
Then `C#Cc1cc2c(N)c(C(=O)c3cc(OC)c(OC)c(OC)c3)[nH]c2cc1OC`, with 15.6% (inactive).
As for `O=S(=O)(NCCNc1cc(-c2cn(-c3ccccc3)nc2-c2cccc(O)c2)ccn1)c1ccc(F)cc1`, the figure is 22.9% (inactive); as for `c1ccc2[nH]c(-c3cc(-c4ccc5c(c4)OCO5)n[nH]3)nc2c1`, 46.4% (inactive).
As to `COc1cccc(-c2nn(-c3ccccc3)cc2-c2ccnc(NCCCNS(=O)(=O)c3cccc(F)c3)c2)c1`, the growth was 24.5% (inactive).
As for `COc1cc(-c2cc(-c3nc4cc(Cl)c(Cl)cc4[nH]3)[nH]n2)cc(OC)c1OC`, the figure is 69.7% (inactive); as for `Oc1cc(/C=C/c2nc(N3CCOCC3)c3cc(Cl)c(Cl)cc3n2)cc(O)c1O`, 101% (inactive); as for `Cc1cc(Nc2ccc(F)cc2)nc(N2CCN(c3ccnc4cc(Cl)ccc34)CC2)n1`, 11.6% (inactive).
Then `COc1ccc(/C=C/C(=O)NCC(C)O)cc1` (centres undefined), with 101% (inactive); and `COc1ccc(-c2cc(/C=C/C(=O)c3ccc(N)cc3)[nH]n2)cc1`, with -50% (active).
Consider `CSc1ccc(N(C)c2nc(C)nc3c2CCC3)cc1`, for which the growth was 6.41% (active).
As for `OCCNc1nc(Nc2ccc(Cl)c(Cl)c2)nc2ccccc12`, the figure is 33.3% (inactive); as for `COc1cc(-c2cc(-c3nc4ccccc4[nH]3)[nH]n2)cc(OC)c1OC`, 35.5% (inactive).
Then `O=C1CCN2C(=O)Nc3ccccc3C2C1` (centres undefined), with 100% (inactive); and `Cc1[c-]onc1C.Cc1[c-]onc1C.[Ag].[Ag].[NH-]S(=O)(=O)c1ccc(N=Nc2cc(N=Nc3ccc(S([NH-])(=O)=O)cc3)c3c(NC(=O)C(Cl)Cl)cccc3c2OC(=O)C(Cl)Cl)cc1`, with 57.3% (inactive); and `Clc1ccc(Cn2cc(-c3nc4ccc(Br)nc4n3Cc3ccc(Cl)cc3)c3cccnc32)cc1`, with 97.4% (inactive).
As for `COC(=O)[C@]12CC[C@@H](C)[C@H](C)[C@@H]1C1=CC[C@@H]3[C@@]4(C)C[C@@H](OC(C)=O)[C@H](O)[C@@](C)(COC(C)=O)[C@@H]4[C@H](O)C[C@@]3(C)[C@]1(C)CC2`, the figure is -86.9% (active).

(Values after PubChem BioAssay (NCI).)
